Test results published in PubChem BioAssay (NCI).
About 79,000 compounds went through this panel and 15% of them were active in at least one assay; those are over-represented in the sample as a whole. Values without a mark were called inactive. Rule as the data show it: active = growth inhibition above about 70%; inactive = the rest.

Experiment: NCI Yeast Anticancer Drug Screen. Data for the mec2-1 strain (AID 157)
Settings: S. cerevisiae mec2-1 strain, at 50.0 µM, hits give high values
Method: Growth inhibition of yeast strains with defined genetic alterations is measured as a screen for potential anti-cancer activity. Selected strains with alterations in DNA damage repair or cell cycle control were exposed to compounds and growth inhibition was measured relative to vehicle treated controls. The strain used in this assay is mec2-1

| Structure (SMILES) | growth inhibition [%] |
| --- | --- |
| C[n+]1cc2cc3c(cc2c2ccccc21)OCO3 | 35 |
| COC(=O)c1ccccc1C(=O)c1c(C)cc(C)cc1C | 28.2 |
| C=C(c1ccc(N(C)C)cc1)c1ccc(N(C)C)cc1 | -2.55 |
| COc1cc(OC)c2cc(C(=O)c3ccc(C#N)cc3)c(=O)oc2c1 | -12.1 |
| Nc1ncnc(Nc2ccccc2)n1 | -28.1 |
| Nc1ccc2c(c1)Cc1cc(N)c(N)cc1-2 | -7.75 |
| CCOP(=O)(NC(c1ccccc1)c1ccccc1)OCC | -15.2 |
| C(=C\c1ccncc1)/c1ccncc1 | -7.2 |
| Cc1ccccc1NC(=O)Oc1ccc(Cl)cc1C(=O)c1ccccc1 | -27.4 |
| CCN(CC)c1ccc2nc3ccc(N=Nc4ccc(N(C)C)cc4)cc3[n+](-c3ccccc3)c2c1 | 52.5 |
| Nc1ncc([N+](=O)[O-])cn1 | -4.7 |
| C=C(C)[C@@H]1CC[C@]2(CO)CC[C@]3(C)[C@H](CC[C@@H]4[C@@]5(C)CC[C@H](O)C(C)(C)[C@@H]5CC[C@]43C)[C@@H]12 | -4.3 |
| CSCCC(NC(=O)C(Cl)Cl)C(=O)O (stereo not given) | -3 |
| O=[N+]([O-])c1ccc(-c2nc(N(CCO)CCO)c3ccccc3n2)o1 | 69.8 |
| O=S(=O)(O)c1cccc2cccnc12 | 1.95 |
| Cc1ccc(S(=O)(=O)NC(=O)NCCSSCCNC(=O)NS(=O)(=O)c2ccc(C)cc2)cc1 | -7.35 |
| CC(C)C(C)(C)C(=O)C(C)(C)C(C)(C)C | -2.65 |
| Cc1nc(O)cc(=O)[nH]1 | -6.9 |
| CCOC(=O)c1cc(Cl)c(O)c(Cl)c1 | -14 |
| CCOC(=O)c1c[nH][nH]c1=O | -8.45 |

| Structure (SMILES) | growth inhibition [%] |
| --- | --- |
| CN(C)c1ccc(O)c2c1CC1CC3C(N(C)C)C(=O)C(C(N)=O)=C(O)C3(O)C(=O)C1=C2O (stereo not given) | 29.7 |
| CC1=CC(=Nc2ccc(N(C)C)cc2)C=C(C)C1=O | -21.1 |
| CCCCc1ccc2nc(NC(=O)OC)[nH]c2c1 | 21.5 |
| N#C/C(=C\c1ccc2c(c1)OCO2)c1ccccc1 | -0.7 |
| O=C1NC(=O)/C(=C\c2ccncc2)N1 | -7.8 |
| C=COC(=O)CCOCC(CC)CCCC (stereo not given) | -15.1 |
| Cc1ccnc(Nc2nc3ccccc3[nH]2)n1 | -10.9 |
| CC1CCC(C(C)(C)[N+](C)(C)C)CC1 (stereo not given) | 17.6 |
| CCC(=O)C1C(=O)c2ccccc2C1=O | -12.6 |
| CCCCCCCCCCCCSC1=C(Cl)C(=O)C(OC)=C(OC)C1=O | -18.1 |
| C=C1C(=O)C2CCN1CC2 | -15.8 |
| CN1CCN(C(=S)S)CC1 | -2.5 |
| O=C1NCC2CCCC1C2 (stereo not given) | -8.15 |
| CSc1cnc2ccccc2n1 | -5.95 |
| O=C(NC(=S)N1CC=CCC1)c1ccccc1 | 16.7 |
| Cc1cccc(C)c1NC(=S)/N=C\c1c(O)[nH]c(=O)[nH]c1=O | -27.2 |
| COC1OC(COC(C)=O)C(OC(C)=O)C(OC(C)=O)C1OC(C)=O (stereo not given) | 3.05 |
| Cc1cc(=O)n(Nc2ccccc2)c(O)c1C#N | -19 |
| Cc1cccc2ccccc12 | -15.6 |
| CCOC(=O)c1ccc(NC(C)=O)o1 | 11.3 |
